TROY signal inh: blocks TROY-dependent signaling in reporter cells | Q293 LMP1-TROYcd NF-kB luciferase reporter, 4 h | inhibition, % at 10 µM | 0.98% of 360,000 active | AID 1347056;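 active means compounds whose plate-normalised and pattern-corrected inhibition of the luciferase reporter signal at the single screening dose is 50% or more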
TWEAK Fn14 block: blocks TWEAK-Fn14 interaction in a reporter cell assay. TWEAK-stimulated Fn14 reporter cells, luciferase luminescence, 8 h. inhibition, % at 10 µM. 2% of 360,000 active; in the data active means inhibition above about 50%
KKLEB cytotox: reduces viability of KKLEB cystic fibrosis airway cells | 0.36% of 360,000 active | activity change (cytotoxicity), % at 5 µM | KKLEB CF airway cells viability, ATPlite luminescence, overnight; stronger effect = lower value; cells stimulated with P. aeruginosa culture filtrate;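 active means corrected activity change at or below -50% at 5 µM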
Peg3 prom inh-1: inhibitors of Peg3 promoter. HeLa PEG-Prom luciferase reporter, luminescence, overnight. inhibition, % at 20 µM. 1.7% of 360,000 active. AID 588405;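 active means inhibition of at least 50% at 20 µM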
HIF-2a block: HIF-2a inhibition | 0.72% of 360,000 active | 786-0 RCC cells HIF-2a reporter, luciferase luminescence, overnight | inhibition, % at 18.8 µM;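 active means inhibition of the luminescence signal of 40% or more relative to plate controls, in a single-dose primary screen at 18.75 µM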
CF NFkB block: cystic fibrosis NF-kB activation inhibition; KKLEB NF-kB-GFP reporter, PAF-induced, GFP fluorescence overnight; inhibition, % at 5 µM; 0.86% of 360,000 active;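 active means at least 50% inhibition at 5 µM, scaled per plate between neutral and stimulator controls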;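 further: PAF is a Pseudomonas aeruginosa culture filtrate used as stimulus; plate controls were PAF-stimulated DMSO wells for no effect and unstimulated DMSO wells for full effect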
Peg3 prom inh-2: confirmation of Peg3 promoter inhibitors; inhibition, % at 20 µM; HeLa PEG-Prom luciferase reporter, luminescence, overnight; AID 602417; shares compounds with Peg3 prom inh-1; 84% of 1,300 active;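 active means at 20 µM dose, 40% or more inhibition averaged across four replicates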
* hit, by the source's call; nt = no result given; ! = not confirmed by another sample. An excerpt weighted towards active compounds, which were near 4% of everything screened.

SMILES | TROY signal inh | TWEAK Fn14 block | KKLEB cytotox | Peg3 prom inh-1 | HIF-2a block | CF NFkB block | Peg3 prom inh-2
Oc1ccc(C23CCCC2C2(CCCC2)c2ccc(O)cc2O3)c(O)c1 (centres undefined) | 43 | 24 | 1 | 51* | 24 | 19 | 44*
C[n+]1c2cc(N)ccc2cc2ccc(N)cc21 | -50 | -28 | 4 | 96* | 41*! | -376 | 96*
COc1ccc2nc3n(c(=O)c2c1)-c1cc2ccccc2cc1C(=O)NC3Cc1ccc(O)cc1 (centres undefined) | 22 | 11 | -1 | 78* | 17 | -4 | 86*
Cc1nc2c(-c3ccc(Cl)cc3)c(C)[nH]n2c(=O)c1Cc1ccccc1 | 32 | 40 | -11 | 59* | -22 | 16 | 67*
COCCN(Cc1cc2cc3c(cc2nc1Cl)OCO3)C(=O)c1ccc(C)cc1 | 3 | 19 | 5 | 14 | 18 | -6 | nt
C=CCOc1cccc(C(=O)N2CCCC(CCC(=O)NCc3ccccc3F)C2)c1 (centres undefined) | -12 | -30 | 9 | -30 | -37 | -8 | nt
CCN(CC)CCCCNc1ncc2cc(-c3cc(OC)cc(OC)c3)c(NC(=O)NC(C)(C)C)nc2n1 | 5 | -7 | -28 | 74* | -9 | 23 | 77*
Cc1ccc2nc(N3CCN(c4cccc(C)c4C)CC3)c3nnnn3c2c1 | 2 | 26 | 3 | 10 | 3 | -5 | nt
O=C(/C=C/c1ccccc1)Nc1cccc(C(=O)O)c1 | -21 | 41 | 3 | 85* | 87* | -4 | 77*
O=[N+]([O-])c1cccc(COc2cccc(CN3CCCC3)c2)c1 | -34 | -18 | 11 | 7 | -54 | -17 | nt
Cc1cccc(-n2ncc3c2CCCC3NC(=O)CCCN2CCCCC2=O)c1C (centres undefined) | -10 | 12 | -4 | 13 | 3 | -4 | nt
O=C(/C=C/c1ccc2ccccc2n1)N1CCN(S(=O)(=O)c2ccccc2F)CC1 | 0 | 5 | -23 | 50* | 35 | 36 | 39
CCOc1cc(C2c3c(oc4cc(C)c(Cl)cc4c3=O)C(=O)N2Cc2ccco2)ccc1O (centres undefined) | -11 | -39 | 0 | 67* | 13 | 19 | 17
Cc1ccc(/C=C2\SC(=S)N(CCCC(=O)NNC(=O)c3ccccc3O)C2=O)cc1 | 69* | 87* | -6 | 80* | 91* | 2 | 82*
CCCCCCCC/C=C\CCCCCCCC(=O)NCCO | 10 | 6 | 27 | -10 | -2 | 11 | nt
CCC(C(=O)Nc1ccccc1C(=O)N1CCCC1)N1C(=O)c2ccccc2C1=O (centres undefined) | -7 | -6 | -12 | 8 | 17 | 12 | nt
CC1(C)C(=O)C=CC(=O)C(C)(C)C(=O)C=CC(=O)C(C)(C)C2=CC=C(O2)C(C)(C)C(=O)C=CC1=O | -6 | 11 | -9 | 106* | 2 | 46 | 100*
CN1CCN(c2ccc(-c3cccc(NC(=O)COc4ccc(Cl)cc4Cl)c3)nn2)CC1 | 74* | 63* | -58* | 54* | -67 | 10 | 16
CC(O)(c1ccc(F)c(F)c1)c1nc(-c2ccoc2)cs1 (centres undefined) | -14 | 18 | -4 | 7 | -16 | -20 | nt
CCCCN(C)C(=O)c1ccc(Nc2nc(C(N)CCc3ccccc3)cs2)nc1 (centres undefined) | 7 | -28 | 2 | 61* | -14 | -12 | 83*
Cc1cc(C2=NNC(=NC3CC3)SC2)c(C)n1-c1ccccc1F | 89* | 104* | -58* | 104* | 89* | -16 | 98*
CCOc1ccc(C(=O)O/N=C(\N)c2ccccn2)cc1 | 87* | 103* | -28 | 114* | 68* | 13 | 95*
COc1ccc(C(CNS(=O)(=O)c2ccc(C)cc2)N2CCN(C)CC2)cc1 (centres undefined) | 0 | 11 | -2 | -28 | -2 | 18 | nt
COc1cc(-c2cc(C(=O)N(C)Cc3ccccc3)c3ccccc3n2)cc(OC)c1OC | 16 | 43 | -5 | 56* | 10 | -24 | 52*
CC1(C)CC(NC(=O)c2sc3cc(Cl)ccc3c2Cl)CC(C)(C)N1 | 11 | -19 | -13 | 91* | -48 | 5 | 100*
SMILES | TROY signal inh | TWEAK Fn14 block | KKLEB cytotox | Peg3 prom inh-1 | HIF-2a block | CF NFkB block | Peg3 prom inh-2
COc1cc(Nc2c3ccccc3nc3ccccc23)cc(OC)c1OC | -36 | 1 | 5 | 107* | 46* | -96 | 99*
CN(C)CCOCCOc1ccc(Cl)cc1C(C)(C)C | -34 | -26 | -22 | 18 | 11 | 11 | nt
C=CCn1c(SCC(=O)NCC2CCCO2)nnc1-c1ccncc1 (centres undefined) | 4 | -3 | -1 | -7 | 14 | -10 | nt
CC(C)(C)OC(=O)NCc1ccc(CNC(=O)c2nc[nH]c2C(=O)N2CCN(C(=O)OC(C)(C)C)CC2)cc1 | 22 | 34 | -11 | 51* | 9 | -3 | 28
C#CCOCCOCCOCCNc1nc(N2CCN(C(=O)CCCCCCCCCCNC(=O)[C@H](CCCCN)n3cc(CCO)nn3)CC2)nc(N2CCN(C(=O)CCCCCCCCCCNC(=O)[C@@H]([C@H](C)O)n3cc(C)nn3)CC2)n1 | -2 | -15 | 1 | 29 | -5 | 2 | nt
Cc1cccc(C)c1NC(=O)C(c1ccccc1)n1c(=O)c(-c2ccco2)nc2ccccc21 (centres undefined) | nt | nt | nt | nt | 7 | nt | nt
O=C(/C=C/[C@H]1O[C@@H](n2cnc3c(NC(=O)c4ccccc4)ncnc32)[C@H](O)[C@@H]1O)N[C@@H](CO)Cc1c[nH]c2ccccc12 | -2 | -9 | 5 | 14 | 9 | -18 | nt
CCCCCCC=C1CCC(CN2CCCC2)C1=O (centres undefined) | -8 | 26 | -4 | 102* | -7 | -12 | 77*
O=C(Nc1cc(S(=O)(=O)N2CCCCC2)ccc1N1CCOCC1)c1ccc(C(F)(F)F)cc1 | -7 | -7 | 11 | 19 | 1 | -25 | nt
CC(C)c1ccc(-c2nc3ccccc3s2)cc1 | 96* | 107* | -79* | 72* | 77* | 21 | 83*
CCN=c1scc(C)n1/N=C/c1ccc(O)c(O)c1O | -10 | 18 | 4 | 0 | 15 | 3 | nt
CN[C@H]1C[C@H]2c3[nH]c4ccc(-c5cccc(C)c5)cc4c3CCN2C[C@H]1[C@H](C)O | 9 | 12 | -15 | 90* | 34 | 25 | 98*
CC(C)c1nnc(NC(=O)CCS(=O)(=O)Cc2ccccc2)s1 | -8 | 11 | 0 | -3 | 10 | -8 | nt
O=C(Nc1ncc([N+](=O)[O-])s1)c1ccc2c(c1)OCO2 | 84* | 103* | -11 | 70* | 61* | 46 | 64*
[O-]C(=C(C(=S)Nc1cccc2ccccc12)[n+]1ccccc1)c1ccc2c(c1)OCCO2 | 79* | 103* | 15 | 54* | 72* | -21 | 21
O=C(CCCN1C(=O)/C(=C/c2ccccc2Cl)SC1=S)NNC(=O)c1ccc(Cl)cc1 | 66* | 53* | -9 | 64* | 73* | 4 | 45*
CC(C)(C)n1nnnc1C(c1ccccc1)N1CCN(c2ncccc2C(F)(F)F)CC1 (centres undefined) | -1 | -40 | nt | nt | 0 | nt | nt
C#CCOCCOCCOCCNc1nc(N2CCN(C(=O)CCCCCCCCCCNC(=O)Cn3cc(CCCCCN)nn3)CC2)nc(N2CCN(C(=O)CCCCCCCCCCNC(=O)[C@H](CO)n3cc(CCCCCN)nn3)CC2)n1 | -10 | -19 | -6 | -7 | -4 | 1 | nt

Screening data deposited in PubChem BioAssay by Sanford-Burnham Center for Chemical Genomics.
